An excerpt weighted towards active compounds, which were near 9.2% of everything screened.
SMN2 splice enh – SMN2 splice variant enhancement. AID 1458. Potency, µM (highest dose often 46.1 µM), without a hit: at the highest dose activity change, positive = activation, most hits filed as activators. HEK293 SMN2-luciferase splicing reporter, luminescence, 30-36 h. 210,000 tested, 2.8% active; also: % of control where 0% means no effect; nearly all actives have a fitted effect of over 55% in size
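HEK293 cells carry an SMN2 minigene-luciferase reporter in which exon 7 inclusion puts luciferase in frame. Cells were seeded at 2000 cells/well, attached for 10-12 hours, then exposed to compounds for 30-36 hours at 37C before ONE-Glo luminescence.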
ELG1 repair inh – ELG1-dependent DNA repair inhibition | HEK293T ELG1-luciferase reporter, luminescence, 16 h; DNA damage induced by 5-fluorouridine | AID 504467 | Potency, µM (doses to about 46.1 µM), without a hit: at the highest dose activity change, negative = inhibition, usual class: inhibitors | 330,000 tested, 2.3% active; also: % is scaled to controls: 0 for no effect and ±100 for the full control effect; nearly all actives have a fitted effect of over 55% in size
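Reporter activity after DNA damage by 5-fluorouridine is monitored. Compound-treated cells incubate 16 hr at 37 °C, then ONE-Glo is added for 30 min before luminescence reading.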
Rab9 prom act – Rab9 promoter activation. Huh7 Rab9 promoter-luciferase reporter, luminescence, 24 h. Potency, µM (highest dose often 9.22 µM), without a hit: at the top dose activation, negative = inhibition, usual class: activators. 320,000 tested, 2.8% active. AID 485297; also: % of control where 0% means no effect; nearly all actives have a fitted effect of over 60% in size
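Steps: seed 1500 Huh7 Rab9-luc cells per well, rest 2 h at 37 °C; add compound in DMSO; incubate 24 h; add luciferase reagent, 10 min ambient; read luminescence.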
FLuc modulator – firefly luciferase modulation, counter-screen for miR-21 project. P08659. purified FLuc, Km substrates, luminescence inhibition. Potency, µM (highest dose often 57.5 µM), without a hit: top-dose activity change, negative = inhibition, most hits filed as inhibitors. 360,000 tested, 6.9% active. AID 588342;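 also: plate controls were vehicle for no effect and reference inhibitor for full effect; nearly all actives have a fitted effect of over 55% in size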
Target sequence (P08659 whole entry, looked up): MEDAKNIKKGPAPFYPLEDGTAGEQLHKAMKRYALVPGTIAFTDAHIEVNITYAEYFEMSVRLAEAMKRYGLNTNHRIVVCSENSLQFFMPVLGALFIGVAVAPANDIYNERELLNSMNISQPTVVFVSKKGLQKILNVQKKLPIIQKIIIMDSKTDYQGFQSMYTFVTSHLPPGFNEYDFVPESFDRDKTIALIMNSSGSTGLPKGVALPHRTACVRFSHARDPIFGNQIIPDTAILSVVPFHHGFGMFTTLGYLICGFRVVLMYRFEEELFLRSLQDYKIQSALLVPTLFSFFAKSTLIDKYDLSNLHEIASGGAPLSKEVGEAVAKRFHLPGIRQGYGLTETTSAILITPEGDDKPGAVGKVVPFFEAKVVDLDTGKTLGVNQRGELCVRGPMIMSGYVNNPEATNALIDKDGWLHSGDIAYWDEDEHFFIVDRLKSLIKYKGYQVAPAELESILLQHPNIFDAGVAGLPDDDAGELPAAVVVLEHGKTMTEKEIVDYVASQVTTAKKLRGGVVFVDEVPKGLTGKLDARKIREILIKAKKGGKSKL
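Purified P. pyralis luciferase, 10 nM final, with Km-level 10 uM D-luciferin and 10 uM ATP in 50 mM Tris acetate pH 7.5, 10 mM Mg acetate, 0.01% Tween-20, 0.05% BSA; 6-point qHTS titration about 60 µM downward; luminescence read.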
NPC1 promoter act – activates the NPC1 promoter; Potency, µM (top dose mostly 9.22 µM), inactives show at the highest dose activation, actives largely listed as activators; Huh7 NPC1 promoter luciferase reporter, 24 h; AID 485313; 320,000 tested, 2.4% active; also: % of control where 0% means no effect; nearly all actives have a fitted effect of over 60% in size
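In 1536-well qHTS, Huh7 cells harboring an NPC1 promoter–luciferase construct received compound for 24 h; activation was quantified by luminescence following luciferase reagent addition.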
ELG1 genotoxic – induces genotoxicity in HEK293T cells with luciferase-tagged ELG1; 330,000 tested, 1.3% active; HEK293T ELG1-luciferase reporter, luminescence, 16 h; Potency, µM (titrated, usually from 46 µM), for inactives: at the top dose activity change, positive = activation, most hits filed as activators; also: % of control where 0% means no effect; nearly all actives have a fitted effect of over 60% in size
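Step 1: seed 2,000 HEK293T ELG1-luciferase cells per well. Step 2: add compound or DMSO, incubate 16 hr at 37 °C. Step 3: ONE-Glo, 30 min at room temperature, read luminescence.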
The depositor's hits bear a star; [ ] = another dose, or the depositor's remark. Calls follow the shape of the dose curve; as a rule, active = well fitted curve in the direction sought with a large enough effect; inconclusive = small, poorly fitted or top-dose-only effect, or another doubt; inactive = no such curve, though single readings can be large; an effect the other way counts as inactive or inconclusive. Potency is read from the fitted curve at half-maximal effect.

Screening CC(C)c1ccc2oc(-c3cc(N)ccc3O)nc2c1 returned SMN2 splice enh 24.5%, ELG1 repair inh inconclusive, Rab9 prom act inconclusive, FLuc modulator 0.151µM*, NPC1 promoter act 0.891µM* and ELG1 genotoxic inconclusive.
`Cc1ccc(NC(=O)c2cc(-c3cccc(O)c3)on2)cc1C` gave SMN2 splice enh 1.6%, ELG1 repair inh inconclusive, Rab9 prom act 6.6%, FLuc modulator 9.53µM*, NPC1 promoter act -7.3% and ELG1 genotoxic inconclusive.
`Cc1sc(N)nc1-c1c(C)n(C)c2ccccc12` gave ELG1 repair inh 1.1%, Rab9 prom act 1.5%, FLuc modulator -2.1%, NPC1 promoter act -1.2% and ELG1 genotoxic -1.7%.
COc1ccc(-c2cc(-c3ccccc3)c(C#N)c(S(C)(=O)=O)n2)cc1 was read as SMN2 splice enh -25.3%, ELG1 repair inh inconclusive, Rab9 prom act -17.7%, FLuc modulator 0.6%, NPC1 promoter act -0.6% and ELG1 genotoxic inconclusive.
Screening COc1ccc(NC(=O)c2ccccc2)cc1 returned ELG1 repair inh inconclusive, Rab9 prom act 1.78µM*, FLuc modulator inconclusive, NPC1 promoter act 3.55µM* and ELG1 genotoxic inconclusive.
COc1cc(OC)cc(C(=O)NC(C(=O)Nc2ccc3c(c2)CCC3)C(C)C)c1 (stereo not given) was read as ELG1 repair inh 7.3µM*, Rab9 prom act -3.8%, FLuc modulator 9.9%, NPC1 promoter act 0.1% and ELG1 genotoxic -3.1%.
Cc1cc(-c2ccccc2)nc(N/N=C/c2ccc(O)cc2)n1 was read as ELG1 repair inh -4.3%, Rab9 prom act -0.5%, FLuc modulator 1.51µM*, NPC1 promoter act 11.7% and ELG1 genotoxic -2.3%.
Screening CCN(CC)S(=O)(=O)c1cc(-c2nnc(-c3ccc(Br)cc3)o2)ccc1Br returned SMN2 splice enh -61.6%, ELG1 repair inh inconclusive, Rab9 prom act -4.9%, FLuc modulator -6.7%, NPC1 promoter act -3.8% and ELG1 genotoxic -0.5%.
For COc1ccc(C(=O)CCc2ccccc2)cc1 the results were ELG1 repair inh inconclusive, Rab9 prom act inconclusive, FLuc modulator 16.9µM*, NPC1 promoter act inconclusive and ELG1 genotoxic inconclusive.
`CCC(=O)NCC(c1cccs1)S(=O)(=O)c1ccc(C)cc1` (stereo not given) gave ELG1 repair inh 19.8%, Rab9 prom act -2.7%, FLuc modulator 0.9%, NPC1 promoter act -1.9% and ELG1 genotoxic 0.3%.
Cc1ccc(N2C(=O)CCSC23C(=O)N(Cc2ccccc2)c2ccccc23)cc1F (stereo not given) was read as FLuc modulator -14.9%.
O=C(Nc1ccc(Oc2ccsc2C(=O)O)cc1)c1ccccc1 was read as ELG1 repair inh 20.0%, Rab9 prom act -8.0%, FLuc modulator 23.9µM*, NPC1 promoter act -1.1% and ELG1 genotoxic -0.2%.
COC(=O)c1c(NC(=S)NC(=O)c2ccco2)sc2c1CCCC2 was read as SMN2 splice enh -5.2%, ELG1 repair inh inconclusive, Rab9 prom act -6.2%, FLuc modulator inconclusive, NPC1 promoter act -11.4% and ELG1 genotoxic 8.0%.
CCCOC(=O)NC1CCS(=O)(=O)C1 (stereo not given) was read as SMN2 splice enh 3.8%, ELG1 repair inh 9.0%, Rab9 prom act -7.0%, FLuc modulator 0.2%, NPC1 promoter act 3.1% and ELG1 genotoxic 2.5%.
Screening O=C(N/N=C/c1ccc(O)c(O)c1O)/C(=C/c1ccc([N+](=O)[O-])cc1)NC(=O)c1ccccc1 returned SMN2 splice enh 1.3%, ELG1 repair inh inconclusive, Rab9 prom act -9.2%, FLuc modulator 10.7µM*, NPC1 promoter act -2.8% and ELG1 genotoxic 1.7%.
Cc1ccc2[nH]c3c(NCc4ccco4)ncnc3c2c1 was read as SMN2 splice enh -62.6%, ELG1 repair inh inconclusive, Rab9 prom act 4.3%, FLuc modulator 13.5µM*, NPC1 promoter act 1.0% and ELG1 genotoxic 8.3%.
For Nc1ccc(Oc2ccc3c(c2)OCO3)cc1 the results were SMN2 splice enh 6.2%, ELG1 repair inh 14.2%, Rab9 prom act 8.5%, FLuc modulator -0.2%, NPC1 promoter act 15.4% and ELG1 genotoxic -7.6%.
For COc1cccc(C(=O)COc2ccc3c(C)c(Cc4ccccc4)c(=O)oc3c2)c1 the results were SMN2 splice enh -58.7%, ELG1 repair inh -27.0%, Rab9 prom act -10.6%, FLuc modulator -0.5%, NPC1 promoter act -3.4% and ELG1 genotoxic -1.9%.
O=C(CC(C(=O)O)c1ccccc1)c1cccs1 (stereo not given) was read as ELG1 repair inh 15.6%, Rab9 prom act 7.8%, FLuc modulator 3.3%, NPC1 promoter act -0.5% and ELG1 genotoxic -1.7%.
O=C(N/N=C/c1ccccc1C(=O)O)c1ccccc1Br was read as SMN2 splice enh 10.0%, ELG1 repair inh 0.1%, Rab9 prom act 16.8%, FLuc modulator inconclusive, NPC1 promoter act -0.2% and ELG1 genotoxic 0.0%.
For Fc1ccccc1Nc1nc(-c2ccncc2)nc2ccccc12 the results were SMN2 splice enh 14.5%, ELG1 repair inh 2.59µM*, Rab9 prom act -1.3%, FLuc modulator -1.4%, NPC1 promoter act -1.3% and ELG1 genotoxic -6.4%.
`O=C(CCN1CCOCC1)c1ccc2c(c1)OCCO2` gave SMN2 splice enh 25.1%, ELG1 repair inh 0.8%, Rab9 prom act 5.2%, FLuc modulator -3.7%, NPC1 promoter act 0.8% and ELG1 genotoxic 5.0%.
O=C(OCC#CCSc1nnc(-c2cccc3ccccc23)s1)c1cccs1 was read as Rab9 prom act -2.5%, FLuc modulator 3.6% and NPC1 promoter act 1.1%.
COCCN(C(=O)c1oc2ccccc2c1COC)c1c(N)n(CC(C)C)c(=O)[nH]c1=O was read as ELG1 repair inh 3.4%, Rab9 prom act -3.1%, FLuc modulator 0.7%, NPC1 promoter act -0.5% and ELG1 genotoxic 3.1%.
For N/C(=N\OC(=O)/C=C/c1ccccc1)c1ccccc1 the results were ELG1 repair inh inconclusive, Rab9 prom act inconclusive, FLuc modulator 1.51µM*, NPC1 promoter act inconclusive and ELG1 genotoxic 8.2µM*.
O=C(Nc1scc(-c2ccccc2)c1C(=O)O)c1ccccc1Cl was read as ELG1 repair inh 0.0%, Rab9 prom act 1.0%, FLuc modulator inconclusive, NPC1 promoter act -3.4% and ELG1 genotoxic 1.1%.
`Cc1ccc(-n2cc(-c3ccccc3)[nH]c2=O)cc1F` gave SMN2 splice enh 25.1µM*, ELG1 repair inh inconclusive, Rab9 prom act 3.16µM*, FLuc modulator inconclusive, NPC1 promoter act 3.16µM* and ELG1 genotoxic inconclusive.
`CC(C)CNC(=O)C1CCN(Cc2ccc(OCc3ccccc3)cc2)CC1` gave SMN2 splice enh inconclusive, ELG1 repair inh inconclusive, Rab9 prom act inconclusive, FLuc modulator 16.9µM*, NPC1 promoter act 24.0% and ELG1 genotoxic 9.7%.
Screening CC(=O)c1ccc(NC(=O)c2c(C)nn(-c3ccccc3)c2Cl)cc1 returned ELG1 repair inh -6.4%, Rab9 prom act -2.6%, FLuc modulator -2.8%, NPC1 promoter act -0.3% and ELG1 genotoxic 0.3%.
CCOc1cc(NC(=S)NCCOC)c(OCC)cc1NC(=O)c1ccco1 was read as SMN2 splice enh 6.4%, ELG1 repair inh inconclusive, Rab9 prom act 1.9%, FLuc modulator -2.5%, NPC1 promoter act -9.4% and ELG1 genotoxic -5.5%.

Screens deposited in PubChem by National Center for Advancing Translational Sciences (NCATS).
